Experiment [1] relates to Wnt5a (protein binding on small-molecule microarray). The experiment can be described thus: small molecules binding Wnt5a protein – biophysical, small-molecule microarray, 635/667 nm fluorescence, primary screen (AID 1142).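 Note: fluorescence read at 667 nm with signal to noise per printed feature.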 Particulars: 635 nm fluorescence, higher = more signal.
Experiment [2] can be described thus: ATP-based viability of Huh7 replicon cells – cell-based, CellTiter-Glo luminescence, basal, 48 h, cytotoxicity control for HCV replication inhibitor project, primary screen (AID 1143).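 Note: Huh7 hepatoma cells carrying a hepatitis C replication reporter with no stimulus; test concentration not given here.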 Particulars: higher = more signal, called active from +8 up or from −8 down. On the technique in general: In antiviral work, replicon cells carry a viral genome segment that copies itself.

A short description of experiment [3]: Pseudomonas biofilm growth suppression – PAO1 strain, BacTiter-Glo luminescence, LB-PBS, primary screen (AID 1144). As to conditions: P. aeruginosa PAO1 biofilm, 12 h, higher = more signal.
Experiment [4] can be described thus: basal CRE-LacZ reporter activity in PC12 – cell-based, unstimulated, primary screen (AID 1145). Particulars: no forskolin, luminescence, 4.5 h, higher = more signal, called active from +8 up or from −8 down.
The nature of experiment [5]: forskolin-driven CRE-LacZ activity in PC12 – cell-based, CRE-LacZ reporter, forskolin-stimulated, primary screen (AID 1146).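 Note: PC12 cells with 6xCRE LacZ reporter stimulated by forskolin 10 µM; beta-galactosidase reporter signal reflecting CREB driven transcription.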 As to conditions: luminescence, 4.5 h, higher = more signal, called active from +8 up or from −8 down.
Experiment [6] addresses Streptavidin (Streptomyces avidinii) (UniProt P22629). As to the kind of experiment: compounds binding control protein streptavidin – biophysical, small-molecule microarray, 635/667 nm fluorescence, artefact control for SMM compound annotation, primary screen (AID 1147).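 Note: signal reflects streptavidin binding to arrayed compounds as a control protein.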 As to conditions: higher = more signal.
A short description of experiment [7]: probe aInhba binding on compound microarray – biochemical, small-molecule microarray, 635/667 nm fluorescence, primary screen (AID 1148).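 Note: score merges 667nm spot fluorescence with signal-to-noise for antibody binding to printed compounds.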 As to conditions: higher = more signal.
The target in experiment [8] is Torsin-1A (Homo sapiens) (UniProt O14656). As to the kind of experiment: TOR1A wild-type binding on microarray – cell lysate, small-molecule microarray, lysate, 635/667 nm, primary screen (AID 1149). As to conditions: COS7 hTOR1A-WT lysate, 635 nm fluorescence, higher = more signal.
Sequence of Torsin-1A (Homo sapiens) (O14656 whole entry, looked up): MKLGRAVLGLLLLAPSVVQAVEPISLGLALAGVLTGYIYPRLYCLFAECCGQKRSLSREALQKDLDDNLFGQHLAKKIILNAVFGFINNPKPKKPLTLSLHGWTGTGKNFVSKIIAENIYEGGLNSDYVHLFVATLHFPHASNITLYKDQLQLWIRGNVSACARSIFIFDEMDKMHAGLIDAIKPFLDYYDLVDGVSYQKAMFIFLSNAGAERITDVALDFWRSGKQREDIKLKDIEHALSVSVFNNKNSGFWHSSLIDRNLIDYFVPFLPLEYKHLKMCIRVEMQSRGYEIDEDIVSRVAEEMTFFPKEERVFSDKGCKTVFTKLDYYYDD
Experiment [9] has the same target. As to the kind of experiment: torsin A mutant lysate binding on microarrays – cell lysate, small-molecule microarray, COS7 lysate, 635/667 nm fluorescence, primary screen (AID 1150).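 Note: score pools 667 nm emission and signal to noise measuring lysate protein binding.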 As to conditions: COS7 hTOR1A mutant lysate, 635 nm fluorescence, higher = more signal.
The subject of experiment [10] is Sonic hedgehog protein (Shh). As to the kind of experiment: Sonic hedgehog microarray binding compounds – biochemical, small-molecule microarray, 635/667 nm fluorescence, primary screen (AID 1151).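 Note: Shh protein binding to compounds spotted on small-molecule microarray slides; score combines spot fluorescence intensity with signal-to-noise across triplicate slides.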 Particulars: 635 nm fluorescence, higher = more signal.
A short description of experiment [11]: optical density shifts of acrAB sulA E. coli – strain DRC41, OD650, 48 h, E. coli filamentation inducer project, primary screen (AID 1152).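 Note: E. coli MC1000 strain DRC41 lacking acrAB efflux pump and sulA.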 As to conditions: higher = more signal, called active from +8 up or from −8 down.
The nature of experiment [12]: probe aLefty1 binding on compound microarray – biochemical, small-molecule microarray, 635/667 nm fluorescence, primary screen (AID 1153).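 Note: score merges spot fluorescence with signal-to-noise ratio from the scanned slide images.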 Particulars: higher = more signal.
A short description of experiment [13]: plasmodial surface anion channel blockers, osmotic lysis – cell-based, P. falciparum Indochina, OD700, 1 h, primary screen (AID 1154). Particulars: P. falciparum Indochina infected RBC osmotic lysis, higher = more signal, called active from +8 up or from −8 down.
Experiment [14] can be described thus: plasmodial surface anion channel blockers, osmotic lysis – cell-based, P. falciparum Indochina, OD700, 2 h, primary screen (AID 1155).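 Note: lysis reports solute entry through the parasite surface anion channel PSAC.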 As to conditions: P. falciparum Indochina infected erythrocytes, higher = more signal, called active from +8 up or from −8 down.
Experiment [15] is described as follows: changes in parasitized red cell lysis, either direction – P. falciparum Indochina, OD700, 3 h, PSAC antagonist project, primary screen (AID 1156). As to conditions: P. falciparum-infected erythrocytes, osmotic lysis, higher = more signal, called active from +8 up or from −8 down.
Experiment [16] can be described thus: plasmodial surface anion channel blockers, osmotic lysis – cell-based, P. falciparum Indochina, OD700, 18 h, primary screen (AID 1157). As to conditions: P. falciparum Indochina infected erythrocytes, osmotic lysis OD700, 18 h; higher = more signal, called active from +8 up or from −8 down.
The nature of experiment [17]: S6 kinase pathway phospho-S6 level changes – cell-based, A549, cytoblot, luminescence, serum-stimulated, primary screen (AID 1158).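 Note: serum-stimulated A549 lung adenocarcinoma cells; signal is phosphorylated S6 detected by cytoblot immunostaining with HRP secondary.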 As to conditions: 5 h, higher = more signal.
For experiment [18], the target named is NADPH oxidase 2 (Homo sapiens) (UniProt P04839). The experiment can be described thus: compounds shifting NOX2 Amplex Red fluorescence – cell-based, HEK293-NOX2, PMA-stimulated, NOX inhibitor project, primary screen (AID 1159). Note: test concentration not given here. Particulars: 45 min, higher = more signal, called active from +8 up or from −8 down.
Sequence of NADPH oxidase 2 (Homo sapiens) (P04839 whole entry, looked up): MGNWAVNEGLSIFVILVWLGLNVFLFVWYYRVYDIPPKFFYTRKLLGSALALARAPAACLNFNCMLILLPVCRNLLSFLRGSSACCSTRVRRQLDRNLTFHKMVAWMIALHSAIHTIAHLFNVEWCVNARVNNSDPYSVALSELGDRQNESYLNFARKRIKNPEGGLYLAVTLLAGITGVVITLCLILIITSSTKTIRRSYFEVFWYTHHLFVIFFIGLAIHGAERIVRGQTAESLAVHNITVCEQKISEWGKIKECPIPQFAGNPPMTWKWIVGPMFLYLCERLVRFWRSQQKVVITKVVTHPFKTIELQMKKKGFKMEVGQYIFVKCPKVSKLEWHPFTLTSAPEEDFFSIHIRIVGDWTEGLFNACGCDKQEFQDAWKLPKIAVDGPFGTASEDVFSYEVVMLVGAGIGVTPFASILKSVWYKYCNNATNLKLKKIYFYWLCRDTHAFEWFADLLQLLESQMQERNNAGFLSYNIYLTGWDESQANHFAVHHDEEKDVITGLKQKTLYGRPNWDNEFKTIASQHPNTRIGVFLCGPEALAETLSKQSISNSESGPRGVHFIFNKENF
Experiment [19] concerns the target NADPH oxidase 4 (Homo sapiens) (UniProt Q9NPH5). As to the kind of experiment: compounds shifting NOX4 Amplex Red fluorescence – cell-based, HEK293-NOX4, tetracycline-induced, NOX inhibitor project, primary screen (AID 1160). As to conditions: HEK293-NOX4, Amplex Red H2O2 fluorescence, 45 min; higher = more signal, called active from +8 up or from −8 down.
For experiment [20], the target named is NADPH oxidase 5 (Homo sapiens) (UniProt Q96PH1). The experiment can be described thus: compounds shifting NOX5 Amplex Red fluorescence – cell-based, HEK293-NOX5, NOX inhibitor project, primary screen (AID 1161). As to conditions: HEK293-NOX5, ionomycin, 45 min, higher = more signal.
Sequence of NADPH oxidase 5 (Homo sapiens) (Q96PH1 whole entry, looked up): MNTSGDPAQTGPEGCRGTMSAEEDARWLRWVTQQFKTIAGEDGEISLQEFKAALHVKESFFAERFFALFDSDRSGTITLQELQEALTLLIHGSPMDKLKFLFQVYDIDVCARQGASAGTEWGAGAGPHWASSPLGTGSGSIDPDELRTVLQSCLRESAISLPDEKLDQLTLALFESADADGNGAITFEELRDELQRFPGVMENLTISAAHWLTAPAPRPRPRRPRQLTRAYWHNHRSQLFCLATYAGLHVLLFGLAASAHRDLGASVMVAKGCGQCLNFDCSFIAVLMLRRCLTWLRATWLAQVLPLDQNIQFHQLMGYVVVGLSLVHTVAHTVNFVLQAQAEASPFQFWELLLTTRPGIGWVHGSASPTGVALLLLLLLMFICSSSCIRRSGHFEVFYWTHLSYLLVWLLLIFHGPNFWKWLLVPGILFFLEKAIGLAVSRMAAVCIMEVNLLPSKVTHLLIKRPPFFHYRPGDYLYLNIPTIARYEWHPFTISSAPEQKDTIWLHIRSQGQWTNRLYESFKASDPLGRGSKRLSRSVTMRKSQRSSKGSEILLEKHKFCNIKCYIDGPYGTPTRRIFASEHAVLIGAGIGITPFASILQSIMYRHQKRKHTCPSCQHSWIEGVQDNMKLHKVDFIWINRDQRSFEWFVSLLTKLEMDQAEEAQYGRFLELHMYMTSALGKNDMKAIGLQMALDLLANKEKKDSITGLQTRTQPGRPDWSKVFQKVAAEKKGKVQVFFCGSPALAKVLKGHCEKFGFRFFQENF

The source made the active and inactive calls. Unless noted, the rule behind the calls is not given here.

Sequence of Streptavidin (Streptomyces avidinii) (P22629 whole entry, looked up): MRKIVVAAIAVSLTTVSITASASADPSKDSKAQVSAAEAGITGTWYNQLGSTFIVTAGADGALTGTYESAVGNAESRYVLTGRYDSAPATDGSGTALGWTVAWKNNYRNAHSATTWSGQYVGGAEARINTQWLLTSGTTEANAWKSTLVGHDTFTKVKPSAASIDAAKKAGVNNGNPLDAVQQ
Sequence of NADPH oxidase 4 (Homo sapiens) (Q9NPH5 whole entry, looked up): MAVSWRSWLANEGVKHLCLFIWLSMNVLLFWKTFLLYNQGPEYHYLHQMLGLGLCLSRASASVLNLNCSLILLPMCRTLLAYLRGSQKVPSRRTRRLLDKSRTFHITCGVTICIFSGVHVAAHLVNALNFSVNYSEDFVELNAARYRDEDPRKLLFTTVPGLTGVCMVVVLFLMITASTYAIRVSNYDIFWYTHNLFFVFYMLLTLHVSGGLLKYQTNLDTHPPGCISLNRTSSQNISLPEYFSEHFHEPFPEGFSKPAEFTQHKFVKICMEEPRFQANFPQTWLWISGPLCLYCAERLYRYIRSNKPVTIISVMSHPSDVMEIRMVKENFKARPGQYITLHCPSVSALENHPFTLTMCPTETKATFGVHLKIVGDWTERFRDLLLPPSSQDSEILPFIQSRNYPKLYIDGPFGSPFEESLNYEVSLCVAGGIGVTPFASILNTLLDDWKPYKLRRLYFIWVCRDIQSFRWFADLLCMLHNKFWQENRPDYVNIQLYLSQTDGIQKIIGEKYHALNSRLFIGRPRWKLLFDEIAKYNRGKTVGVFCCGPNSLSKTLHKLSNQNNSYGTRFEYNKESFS

Take `CC(C)N1CC=CC23O[C@@H]4C=CCOC(=O)[C@@H]4[C@H]2C(=O)N(CCCCCCO)[C@@H]3C1=O` (stereo not given in full): the composite z-score in experiment [1] was -0.301; in experiment [6], -0.665; in experiment [7], -0.097; in experiment [8], -2.54; in [9], -0.976; in experiment [10], 1.08. Besides, the composite z-score in experiment [12] is -0.184. Moreover, the z-score in experiment [2] is -0.0015 (inactive); in [3] it was -0.839 (inactive); in [4] it was -0.627 (inactive); in experiment [5], -0.421 (inactive); in experiment [11], 0.864 (inactive); in [13], 0.855 (inactive). For the same compound, the z-score in experiment [14] is 0.619 (inactive); in experiment [15], 0.343 (inactive); in [16] it was 0.65 (inactive); in experiment [17], -0.0596; in experiment [18], 0.936 (inactive); in experiment [19] it was -0.482 (inactive). Further, in experiment [20], the z-score worked out at 1.26.
As for `C=CCNC(=O)[C@@H]1[C@H]2C(=O)O[C@H](c3ccccc3)[C@H](c3ccccc3)N2[C@H](c2ccc(O)cc2)[C@@]12C(=O)Nc1ccc(C#CCCO)cc12`, the composite z-score in [1] was 0.177; in experiment [6] it was -0.955; in [7] it was -0.153; in [8], -1.05; in experiment [9] it was -0.106; in experiment [10], -0.736. In experiment [12], this compound registered a composite z-score of -0.495. Further, the z-score is -2.21 (inactive) in experiment [2]; -0.661 (inactive) in [3]; 0.0384 (inactive) in experiment [4]; -0.612 (inactive) in experiment [5]; 1.79 (inactive) in experiment [11]; 2.1 (inactive) in experiment [13]. The z-score in experiment [14] was -0.785 (inactive); in [15], -0.534 (inactive); in [16], -1.86 (inactive); in experiment [17] it was 0.727; in [18], 0.422 (inactive); in experiment [19], -0.449 (inactive). The z-score in experiment [20] was 0.425.
Take `CN(C)CCCNC(=O)[C@@]1(Cc2ccccc2I)c2ccccc2C(=O)N(Cc2ccccc2Cl)[C@H]1c1ccc(CO)cc1`: the composite z-score in experiment [1] is 0.228; in experiment [6] it was 0.592; in [7], 0.397; in [8], -0.155; in experiment [9], -0.609; in experiment [10], -0.0692. The compound also registered a composite z-score in experiment [12] of 0.208. Besides, the z-score was -5.9 (inactive) in experiment [2]; 0.599 (inactive) in experiment [3]; 0.0548 (inactive) in experiment [4]; 2.02 (inactive) in [5]; -2.91 (inactive) in [11]; 10.7 (active) in [13]. Besides, the z-score in [14] is 0.867 (inactive); in experiment [15], -0.613 (inactive); in experiment [16], 0.524 (inactive); in experiment [17], -1.27; in [18] it was -10.2 (active); in [19], -4.71 (inactive). In addition, in [20], the z-score was -5.47.
In the case of `[N-]=[N+]=NCc1ccccc1C[C@]1(C(=O)NCCN2CCOCC2)COC(c2ccc(OCCCO)cc2)=N1`, the composite z-score in [1] is 0.315; in experiment [6] it was 0.837; in experiment [7] it was 0.161; in [8] it was 0.969; in experiment [9], 0.645; in [10] it was -0.204. Further, the composite z-score in experiment [12] stood at 0.265. Also, the z-score in experiment [2] is -2.41 (inactive); in experiment [3] it was -0.0639 (inactive); in experiment [4], 2.64 (inactive); in [5], -0.664 (inactive); in experiment [11], 0.581 (inactive); in experiment [13], 23.9 (active). In addition, the z-score in experiment [14] was 10.2 (active); in experiment [15], 3.35 (inactive); in experiment [16] it was 2.09 (inactive); in experiment [17] it was 0.132; in experiment [18], -0.379 (inactive); in experiment [19], 0.846 (inactive). Moreover, the z-score in [20] was 0.109.
With `Cc1cc(C)c(C(O)C2C=CC3C(=O)N(c4ccccc4)C(=O)C3N2Nc2ccccc2)c(C)c1` (stereo not given), the composite z-score in experiment [1] turned out to be 0.345; in experiment [6], 1.55; in [7], 0.117; in experiment [8], 0.133; in experiment [9], 0.329; in experiment [10] it was 0.234. This compound also displayed a composite z-score in experiment [12] of 0.157. Besides, the z-score in [2] is 0.326 (inactive); in experiment [3], -1.38 (inactive); in experiment [4] it was -0.329 (inactive); in experiment [5] it was 0.501 (inactive); in experiment [11], -0.687 (inactive); in experiment [13] it was 1.72 (inactive). For the same compound, the z-score is 1.23 (inactive) in experiment [14]; 0.244 (inactive) in experiment [15]; 1.44 (inactive) in experiment [16]; -0.824 in experiment [17]; -1.56 (inactive) in [18]; -3.06 (inactive) in experiment [19]. The z-score in experiment [20] is -3.17.
On to `C[C@@H]1ON(c2ccccc2)[C@H](c2ccccc2)[C@H]1C(=O)N1C(=O)OC[C@H]1Cc1ccccc1`, for which the composite z-score in experiment [1] is -0.0187; in [6] it was 1.9; in experiment [7], -0.0538; in [8], 0.242; in experiment [9], -0.0355; in [10], 0.637. Moreover, the composite z-score in experiment [12] was -0.294. The z-score is -1.04 (inactive) in experiment [2]; -0.516 (inactive) in [3]; 0.951 (inactive) in experiment [4]; 0.053 (inactive) in experiment [5]; 0.848 (inactive) in experiment [11]; 1.66 (inactive) in experiment [13]. For the same compound, the z-score in experiment [14] was 0.282 (inactive); in experiment [15], -0.13 (inactive); in [16] it was 0.379 (inactive); in experiment [17] it was 0.389; in experiment [18], 0.0547 (inactive); in experiment [19] it was -0.104 (inactive). For the same compound, the z-score in experiment [20] is -1.37.
As to `C[N+](C)(C)CCCCCCNC(=O)[C@@H]1C[C@@H]2C(=O)NCC(=O)N2[C@@H]1c1ccc(O)cc1`, the composite z-score was 0.0508 in experiment [1]; 1.44 in [6]; -0.0933 in experiment [7]; 0.319 in experiment [8]; 0.523 in experiment [9]; 2.16 in experiment [10]. In addition, in [12], the composite z-score worked out at 0.0984. Also, the z-score is -0.0464 (inactive) in [2]; -0.404 (inactive) in [3]; -0.532 (inactive) in experiment [4]; -0.828 (inactive) in [5]; 0.109 (inactive) in [11]; 0.451 (inactive) in experiment [13]. Moreover, the z-score in [14] is -0.196 (inactive); in experiment [15], -1.53 (inactive); in [16] it was -0.238 (inactive); in experiment [17] it was -0.727; in experiment [18], 0.823 (inactive); in experiment [19], 0.899 (inactive). For the same compound, the z-score in experiment [20] was -0.757.
`CCOc1cc(C(O)C2C=CC3C(=O)NC(=O)C3N2Nc2ccccn2)ccc1O` (stereo not given): the composite z-score is 0.342 in experiment [1]; 0.171 in experiment [6]; -0.158 in experiment [7]; -0.0106 in experiment [8]; 0.12 in experiment [9]; -0.476 in experiment [10]. The composite z-score in [12] came out at 0.0253. For the same compound, the z-score is 0.961 (inactive) in [2]; 0.543 (inactive) in experiment [3]; -0.333 (inactive) in experiment [4]; 0.153 (inactive) in experiment [5]; -1.17 (inactive) in experiment [11]; -0.251 (inactive) in experiment [13]. Besides, the z-score in [14] is 0.519 (inactive); in experiment [15], -0.195 (inactive); in experiment [16], 0.828 (inactive); in [17], -1.27; in experiment [18], -1.35 (inactive); in [19] it was -3.69 (inactive). Further, the z-score in experiment [20] is -1.57.

Source of the values: PubChem BioAssay.
